# Source: PubChem BioAssay (Tox21)
# Where “and” joins values, the source holds several entries; their conditions need not be identical. Equal entries are not always repeated. Inconclusive results are not listed. Entries that show only a call come without a potency. Some structures have more than one record in an assay (separate samples or runs), and their calls can disagree. Calls of active or inactive are those of the source. Unless noted, the call rests on the fitted dose curve.
# Experiments:
# [1] = Nuclear factor erythroid 2-related factor 2/antioxidant responsive element (Nrf2/ARE) small molecule agonists: qHTS cell viability counter screen in human keratinocytes (AID 1919968; active means well fitted curve in the direction sought with a large enough effect in the repeat runs; an effect the other way counts as inactive or inconclusive; further: nearly all actives have a fitted effect of over 55% in size; further: potency means the concentration at half of the fitted maximal effect)
# Outline: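 Viability counter-screen: KeratinoSens reporter cells, DMSO-delivered compounds, 23 h at 37 C, CellTiter-Fluor fluorescence.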
# [2] = Nuclear factor erythroid 2-related factor 2/antioxidant responsive element (Nrf2/ARE) small molecule agonists: luciferase reporter gene qHTS assay in human keratinocytes (AID 1919969); further: nearly all actives have a fitted effect of over 35% in size; further: potency means the concentration at half of the fitted maximal effect
# [3] = target: Gonadotropin-releasing hormone receptor (Homo sapiens) (UniProt P30968); assay: Human gonadotropin-releasing hormone receptor (GnRHR) small molecule agonists, calcium flux assay in GnRHR-HEK293 cells (AID 1920063); further: nearly all actives have a fitted effect of over 35% in size
# Gonadotropin-releasing hormone receptor (Homo sapiens), sequence (P30968 whole entry, looked up): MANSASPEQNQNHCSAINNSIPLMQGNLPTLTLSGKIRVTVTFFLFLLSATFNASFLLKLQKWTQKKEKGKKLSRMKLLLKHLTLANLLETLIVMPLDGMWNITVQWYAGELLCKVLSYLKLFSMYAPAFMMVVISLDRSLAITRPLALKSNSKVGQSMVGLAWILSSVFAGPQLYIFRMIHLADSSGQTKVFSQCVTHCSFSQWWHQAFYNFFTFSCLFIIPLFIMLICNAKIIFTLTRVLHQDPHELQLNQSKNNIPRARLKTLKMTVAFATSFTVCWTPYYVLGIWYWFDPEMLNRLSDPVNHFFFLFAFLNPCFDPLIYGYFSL
# Outline: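 Tox21-format agonist screen using human GnRHR-expressing HEK293 cells and a fluorescent calcium dye; kinetic 3-min fluorescence reading after compound addition, 15-point concentration series run in triplicate.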
# [4] = target: KiSS-1 receptor (Homo sapiens) (UniProt Q969F8); assay: Human kisspeptin (KISS1R) small molecule agonists, calcium flux assay in KISS1R-HEK293 cells (AID 1920064; active means well fitted curve in the direction sought with a large enough effect in the repeat runs; an effect the other way counts as inactive or inconclusive)
# KiSS-1 receptor (Homo sapiens), sequence (Q969F8 whole entry, looked up): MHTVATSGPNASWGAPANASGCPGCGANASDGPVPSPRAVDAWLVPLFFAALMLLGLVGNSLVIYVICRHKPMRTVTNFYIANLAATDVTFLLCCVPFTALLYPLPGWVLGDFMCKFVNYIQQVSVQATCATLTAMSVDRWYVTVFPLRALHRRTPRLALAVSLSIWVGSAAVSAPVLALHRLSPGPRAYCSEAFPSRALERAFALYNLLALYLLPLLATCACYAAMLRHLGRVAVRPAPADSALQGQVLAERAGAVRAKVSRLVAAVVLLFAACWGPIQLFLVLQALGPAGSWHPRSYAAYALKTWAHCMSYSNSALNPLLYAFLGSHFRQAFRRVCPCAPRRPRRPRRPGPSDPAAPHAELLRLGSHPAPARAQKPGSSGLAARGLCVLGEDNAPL
# Outline: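 Intracellular calcium mobilization in KISS1R-HEK293 cells was recorded by fluorescence (Ex/Em 480/540) for 3 min following compound addition to cells pre-loaded 1 h with calcium dye.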
# [5] = G protein-coupled receptor (GPCR) small molecule agonists, calcium flux assay: HEK293 wild type cell line counter screen (AID 1920065)
# Outline: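 In this agonist-mode screen, ATP is the positive control and DMSO the vehicle. Cells grow 18 h before a 1 h dye incubation at 37 C; signal is taken at Ex/Em 480/540 over 3 min.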
# [6] = p53 small molecule agonists, cell-based qHTS assay with human liver microsomes (AID 1963577);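 further: p53 response element beta-lactamase reporter cells with liver microsomes plus NADPH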
# Outline: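 Steps: plate p53RE-bla cells, incubate 5 h at 37 C; add compound in DMSO; add microsomes (0.5 mg/mL final) and NADPH (0.5 mg/mL final); incubate 16 h at 37 C; add LiveBLAzer, 2 h RT; read fluorescence.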
# [7] = p53 small molecule agonists, cell-based qHTS assay with rat liver microsomes (AID 1963578)
# Outline: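 Metabolic activation is supplied by rat liver microsomes with NADPH (each 0.5 mg/mL final). p53RE-bla cells incubate with compound 16 h at 37 C; reporter activity is measured by LiveBLAzer fluorescence.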
# [8] = p53 small molecule agonists, cell-based qHTS assay with human liver microsomes: qHTS cell viability counter screen (AID 1963579); further: nearly all actives have a fitted effect of over 45% in size
# Outline: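 After the 460/530 nm beta-lactamase read, CellTiter-Glo was added to the same wells and luminescence measured after 30 min at room temperature, giving viability of p53RE-bla cells treated 16 h with compounds plus microsomes and NADPH.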
# [9] = p53 small molecule agonists, cell-based qHTS assay with rat liver microsomes: qHTS cell viability counter screen (AID 1963580); further: nearly all actives have a fitted effect of over 45% in size
# Outline: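 HCT-116 p53RE-bla, 4,000 cells/well, 5 h pre-incubation; cpd + rat liver microsomes 0.5 mg/mL + NADPH 0.5 mg/mL (final); 16 h, 37 C; CellTiter-Glo, 30 min RT; luminescence.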
# [10] = p53 small molecule agonists, cell-based qHTS assay: qHTS cell viability counter screen (AID 1963581); further: nearly all actives have a fitted effect of over 45% in size
# Outline: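 Compounds are pinned onto HCT-116 p53RE-bla cells and left 16 h at 37 C. Following the reporter FRET read, ATP is quantified by CellTiter-Glo luminescence after 30 min at room temperature.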
# [11] = p53 small molecule agonists, cell-based qHTS assay (AID 1963582; active means well fitted activation curve with a large enough effect in the signal ratio in the repeat runs, not every such curve was filed as active; the % refers to the signal ratio)
# Outline: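 Agonist activity was scored from beta-lactamase FRET fluorescence in p53RE-bla cells treated 16 h at 37 C with compounds in DMSO, substrate incubation being 2 h at room temperature.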
# [12] = cAMP Responsive Elements (CRE) small molecule agonists, cell-based qHTS assay (AID 1963590)
# Outline: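 FRET-based beta-lactamase readout (LiveBLAzer B/G, 2 h RT) quantified CRE activation in HEK 293T CRE-bla cells after 3 h treatment with DMSO-dissolved compounds.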
# [13] = cAMP Responsive Elements (CRE) small molecule antagonists, cell-based qHTS assay (AID 1963591; active means well fitted inhibition curve with a large enough effect in the signal ratio in the repeat runs, not every such curve was filed as active; the % refers to the signal ratio)
# Outline: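 qHTS in CRE-bla HEK 293T cells: compound in DMSO, then 0.25 uM NKH477 (final), 3 h at 37 °C/5% CO2; beta-lactamase FRET read-out after 2 h substrate incubation.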
# [14] = target: Beta-2 adrenergic receptor (Homo sapiens) (UniProt P07550); assay: Adrenergic beta2 receptor (ADRB2) small molecule antagonists, cell-based qHTS assay (AID 1963592); further: series mostly up to about 92 µM; nearly all actives have a fitted effect of over 50% in size
# Beta-2 adrenergic receptor (Homo sapiens), sequence (P07550 whole entry, looked up): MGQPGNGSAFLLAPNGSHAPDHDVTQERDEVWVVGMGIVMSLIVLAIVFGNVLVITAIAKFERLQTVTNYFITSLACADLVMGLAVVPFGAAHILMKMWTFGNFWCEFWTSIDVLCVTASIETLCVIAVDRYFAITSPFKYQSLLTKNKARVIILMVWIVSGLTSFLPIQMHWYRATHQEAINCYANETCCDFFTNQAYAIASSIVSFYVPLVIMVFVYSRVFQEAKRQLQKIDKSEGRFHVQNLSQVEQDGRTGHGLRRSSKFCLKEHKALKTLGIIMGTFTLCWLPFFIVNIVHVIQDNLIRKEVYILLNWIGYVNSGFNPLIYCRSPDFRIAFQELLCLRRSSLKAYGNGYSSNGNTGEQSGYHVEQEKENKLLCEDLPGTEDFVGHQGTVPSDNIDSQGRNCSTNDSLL
# Outline: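 Cells (CHO, stable ADRB2 overexpression) incubated 18-20hr at 37C; compounds added from DMSO; agonist mix (1nM isoproterenol, 100uM IBMX, 25uM Ro-20-1724) added; 0.5hr RT; d2-cAMP and anti-cAMP-cryptate added; 1hr RT; 665/615 nm read.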
# [15] = target: D(2) dopamine receptor (Homo sapiens) (UniProt P14416); assay: Dopamine D2 receptor (DRD2) small molecule agonists, cell-based qHTS assay (AID 1963594); further: nearly all actives have a fitted effect of over 35% in size
# D(2) dopamine receptor (Homo sapiens), sequence (P14416 whole entry, looked up): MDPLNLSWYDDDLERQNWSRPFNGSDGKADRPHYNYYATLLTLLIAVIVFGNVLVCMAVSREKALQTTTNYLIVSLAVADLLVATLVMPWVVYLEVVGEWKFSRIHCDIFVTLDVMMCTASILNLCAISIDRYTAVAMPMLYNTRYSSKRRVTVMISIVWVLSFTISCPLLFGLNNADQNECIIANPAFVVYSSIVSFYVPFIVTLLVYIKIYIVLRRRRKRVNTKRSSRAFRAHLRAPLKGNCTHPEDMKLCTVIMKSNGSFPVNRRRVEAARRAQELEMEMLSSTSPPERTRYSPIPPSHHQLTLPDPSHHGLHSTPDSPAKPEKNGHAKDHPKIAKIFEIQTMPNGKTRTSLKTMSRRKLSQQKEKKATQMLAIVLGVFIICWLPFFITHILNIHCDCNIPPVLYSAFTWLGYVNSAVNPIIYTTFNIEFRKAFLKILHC
# Outline: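 cAMP accumulation in DRD2-HEK293 cells measured by HTRF after 1 h detection; compounds added 10 min before NKH477 (200nM […]) forskolin-analogue stimulation, 30 min at room temperature, with Ro20-1724 present at 0.1 mM final.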
# [16] = target: Beta-2 adrenergic receptor (Homo sapiens) (UniProt P07550); assay: Adrenergic beta2 receptor (ADRB2) small molecule agonists, cell-based qHTS assay (AID 1963593);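 further: CHO cells stably overexpressing human ADRB2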
# Outline: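 CHO cells stably over-expressing ADRB2 were plated overnight at 37C, then dosed with compounds plus a stimulation mix containing 100uM IBMX and 25uM Ro-20-1724 for 0.5hr at room temperature. cAMP was measured by HTRF competition, 1hr.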
# [17] = target: D(2) dopamine receptor (Homo sapiens) (UniProt P14416); assay: Dopamine D2 receptor (DRD2) small molecule antagonists, cell-based qHTS assay (AID 1963595; active means well fitted inhibition curve with a large enough effect in the signal ratio in the repeat runs, with a control signal flat; the % refers to the signal ratio)
# Outline: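 Cells were plated and grown for 24 h at 37 °C. Ro20-1724 (0.1 mM final) went in first, then compound for 10 min. NKH477 (200 nM) with quinpirole (12 nM) followed for 30 min at RT, then HTRF detection reagents for 1 h.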
# [18] = target: 5-hydroxytryptamine receptor 2A (Homo sapiens) (UniProt P28223); assay: 5-hydroxytryptamine receptor 2A (HTR2A) small molecule agonists, cell-based qHTS assay (AID 1963587); further: nearly all actives have a fitted effect of over 30% in size
# 5-hydroxytryptamine receptor 2A (Homo sapiens), sequence (P28223 whole entry, looked up): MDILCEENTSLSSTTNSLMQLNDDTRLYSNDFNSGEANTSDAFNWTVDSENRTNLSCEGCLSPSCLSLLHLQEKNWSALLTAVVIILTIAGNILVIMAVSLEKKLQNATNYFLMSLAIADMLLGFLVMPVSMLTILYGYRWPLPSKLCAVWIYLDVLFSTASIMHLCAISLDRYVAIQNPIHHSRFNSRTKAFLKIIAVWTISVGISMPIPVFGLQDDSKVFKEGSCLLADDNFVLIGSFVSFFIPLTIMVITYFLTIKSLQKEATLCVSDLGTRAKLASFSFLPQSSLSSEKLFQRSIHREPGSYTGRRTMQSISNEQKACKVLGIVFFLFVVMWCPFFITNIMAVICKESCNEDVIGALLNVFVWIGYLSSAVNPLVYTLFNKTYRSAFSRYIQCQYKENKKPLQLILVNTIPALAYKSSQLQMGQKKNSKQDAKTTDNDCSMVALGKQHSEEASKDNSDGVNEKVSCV
# Outline: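 Kinetic calcium-flux fluorescence (2 min, 1 sec intervals) after compound addition in agonist mode. HTR2A-CHO cells were cultured 18 h, then dye-loaded 1 h at 37 C.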
# [19] = target: Muscarinic acetylcholine receptor M1 (Homo sapiens) (UniProt P11229); assay: Cholinergic receptor muscarinic 1 (CHRM1) small molecule antagonists, cell-based qHTS assay (AID 1963588); further: nearly all actives have a fitted effect of over 40% in size
# Muscarinic acetylcholine receptor M1 (Homo sapiens), sequence (P11229 whole entry, looked up): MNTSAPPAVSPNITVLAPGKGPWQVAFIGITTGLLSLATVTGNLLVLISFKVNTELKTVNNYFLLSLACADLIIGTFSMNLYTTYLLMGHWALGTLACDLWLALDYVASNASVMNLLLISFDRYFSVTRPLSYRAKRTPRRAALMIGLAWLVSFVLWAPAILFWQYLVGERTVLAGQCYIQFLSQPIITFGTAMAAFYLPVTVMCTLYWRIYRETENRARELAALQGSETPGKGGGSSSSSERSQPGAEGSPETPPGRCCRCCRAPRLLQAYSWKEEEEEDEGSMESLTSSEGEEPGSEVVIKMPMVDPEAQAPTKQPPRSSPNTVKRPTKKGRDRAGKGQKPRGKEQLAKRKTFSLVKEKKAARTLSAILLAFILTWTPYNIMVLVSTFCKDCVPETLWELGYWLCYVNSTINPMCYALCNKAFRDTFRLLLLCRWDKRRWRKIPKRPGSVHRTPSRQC
# Outline: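 CHRM1-CHO calcium-flux assay, antagonist mode. Cells were seeded 18 h, dye-loaded 1 h at 37 C and given compound for 5 min at RT, then acetylcholine was added at 50nM. FDSS fluorescence was read 3 min; 15 concentrations, three runs.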
# [20] = target: Muscarinic acetylcholine receptor M1 (Homo sapiens) (UniProt P11229); assay: Cholinergic receptor muscarinic 1 (CHRM1) small molecule agonists, cell-based qHTS assay (AID 1963589); further: nearly all actives have a fitted effect of over 35% in size
# Outline: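 Stable CHRM1-CHO cells (human receptor) were incubated 18 h, dye-loaded for 1 h at 37 C and exposed to test compounds for agonist activity, with calcium-dependent fluorescence followed kinetically.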
Structure (SMILES),Potency [1],Potency [2],Potency [3],Potency [4],Potency [5],Potency [6],Potency [7],Potency [8],Potency [9],Potency [10],Potency [11],Potency [12],Potency [13],Potency [14],Potency [15],Potency [16],Potency [17],Potency [18],Potency [19],Potency [20]
CC[C@H](C)C(=O)O[C@H]1C[C@@H](C)C=C2C=C[C@H](C)[C@H](CC[C@@H]3C[C@@H](O)CC(=O)O3)[C@H]21,69.6 µM (active) and inactive,inactive,inactive,inactive,inactive,inactive,inactive,inactive,inactive,inactive,inactive,inactive,inactive,inactive,inactive,–,–,–,–,–
NC(=O)c1ccccc1O,inactive,inactive,inactive,inactive,inactive,inactive,inactive,inactive,inactive,inactive,inactive,inactive,inactive,inactive,inactive,inactive,inactive,–,–,–
Cc1ccc(O)cc1,inactive,inactive,inactive,inactive,inactive,inactive,inactive,inactive,inactive,inactive,inactive,inactive,inactive,–,–,inactive,inactive,inactive,inactive,inactive
CN1C(C(=O)Nc2ccccn2)=C(O)c2ccccc2S1(=O)=O,inactive,inactive,inactive,inactive,inactive,inactive,inactive,inactive,inactive,inactive,inactive,inactive,inactive,inactive,inactive,–,inactive,–,–,–
C#C[C@]1(O)CC[C@H]2[C@@H]3CCc4cc(OC)ccc4[C@H]3CC[C@@]21C,inactive,54.5 µM (active) and 26.6 µM (active),inactive,inactive,inactive,inactive,inactive,inactive,inactive,inactive,inactive,–,inactive,inactive,inactive,–,inactive,–,–,–
CCOC(=O)C1OC1c1ccccc1 (stereo not drawn),inactive,inactive,inactive,inactive,inactive,inactive,inactive,inactive,inactive,inactive,–,inactive,–,inactive,inactive,inactive,inactive,inactive,inactive,inactive
[O-]/[N+](=N\O)c1ccccc1,inactive,68 µM (active) and 34.4 µM (active),inactive,inactive,inactive,inactive,inactive,inactive,inactive,inactive,–,–,inactive,inactive,inactive,–,inactive,inactive,inactive,inactive
CC(=O)c1ccc(O)cc1,inactive,inactive,inactive,inactive,inactive,inactive,inactive,inactive,inactive,inactive,–,inactive,inactive,inactive,inactive,inactive,inactive,inactive,inactive,inactive
Cc1ccc(S(=O)(=O)O)cc1C,inactive,inactive,inactive,inactive,inactive,inactive,inactive,inactive,inactive,inactive,–,inactive,inactive,inactive,inactive,inactive,inactive,inactive,inactive,inactive
c1ccc2ccccc2c1,inactive,inactive,inactive,inactive,inactive,inactive,inactive,inactive,inactive,inactive,–,–,inactive,inactive,–,–,inactive,inactive,inactive,inactive
CCCCOC(=O)c1ccc(N)cc1,inactive,inactive,inactive,inactive,inactive,inactive,inactive,inactive,inactive,inactive,inactive,–,inactive,inactive,–,inactive,inactive,–,–,–
O=C(c1ccccc1)c1ccc(O)c(O)c1O,inactive,inactive,inactive,inactive,inactive,inactive,inactive,inactive,inactive,inactive,–,inactive,–,inactive,inactive,inactive,inactive,inactive,inactive,inactive
O=c1[nH]nnc2ccccc12,inactive,inactive,inactive,inactive,inactive,inactive,inactive,inactive,inactive,inactive,–,inactive,inactive,inactive,inactive,–,inactive,inactive,inactive,inactive
Cc1ccc(C(C)C)cc1,inactive,inactive,inactive,inactive,inactive,inactive,inactive,inactive,inactive,inactive,–,inactive,inactive,inactive,inactive,inactive,inactive,inactive,inactive,inactive
CC(C)c1ccc(C(C)C)cc1,inactive,inactive,inactive,inactive,inactive,inactive,inactive,inactive,inactive,inactive,–,inactive,–,inactive,inactive,inactive,inactive,inactive,inactive,inactive
